# From PubChem BioAssay
# D3 ag: agonists of human D3 dopamine receptor | P35462 | D3R DiscoveRx beta-arrestin cells, luminescence, 90 min | max activation, % | 0.58% of 410,000 active | AID 652048; in the data active means max activation above about 30%; further: 0% is about no effect
# Target sequence (P35462 whole entry, looked up): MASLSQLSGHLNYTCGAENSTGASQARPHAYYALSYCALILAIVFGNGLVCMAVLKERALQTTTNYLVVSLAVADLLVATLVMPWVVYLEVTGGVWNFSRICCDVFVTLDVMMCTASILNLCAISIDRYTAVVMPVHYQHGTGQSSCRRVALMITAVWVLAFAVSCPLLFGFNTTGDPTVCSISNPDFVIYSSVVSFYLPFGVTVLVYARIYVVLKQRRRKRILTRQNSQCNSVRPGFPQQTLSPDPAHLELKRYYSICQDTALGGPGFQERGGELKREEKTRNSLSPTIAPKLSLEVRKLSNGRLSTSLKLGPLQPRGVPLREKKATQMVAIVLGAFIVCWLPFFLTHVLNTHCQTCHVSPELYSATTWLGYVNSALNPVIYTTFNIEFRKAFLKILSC
#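 Agonist mode: compounds and dopamine controls were applied to plated cells for 90 min at 37 degrees C after an overnight attachment at 1500 cells/well. Luminescent read-out followed 30 - 60 minutes at room temperature with DiscoveRx detection reagent.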
# DRD3 antagonist: antagonists of human D3 dopamine receptor; P35462; D3R cells, DiscoveRx beta-arrestin luminescence, antagonist mode; stronger effect = lower value; max response, negative = inhibition, %; 2.5% of 360,000 active; AID 652054; in the data active means max response below about -50%; inconclusive means no clear call, values can overlap the other calls; further: on the % scale 0 is the no-effect control and ±100 the full control effect
#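 Cells expressing the human receptor were seeded at 1500 cells/well, incubated overnight at 37 degrees C in 5% CO2, then exposed to library compounds with dopamine controls for 90 minutes at 37 degrees C before luminescent detection.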
# GRP78 ERSR act: inducers of ER stress response in human glioma cells. U87-MG GRP78 promoter luciferase reporter, 16 h. Potency, µM, for inactives: at the top dose activation, actives largely listed as activators. 0.02% of 420,000 active. AID 602332; further: potency means the concentration at half of the fitted maximal effect; series mostly up to about 76 µM; % of control where 0% means no effect; nearly all actives have a fitted effect of over 35% in size
#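 Stably transfected U87-MG glioma cells carrying a GRP78-based luciferase sensor; 16 h compound incubation. Luminescence end-point read 10 min after Bright-Glo addition at room temperature.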
# Nrf2 activator: activates Nrf2 signaling | AREc32 ARE-luciferase reporter (MCF7-derived line), luminescence, 24 h | Potency, µM (series often up to 46.1 µM), without a hit: top-dose activation, usual class: activators | 0.31% of 410,000 active; further: potency means the concentration at half of the fitted maximal effect; % of control where 0% means no effect; nearly all actives have a fitted effect of over 65% in size
#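 ARE-driven firefly luciferase activity in AREc32 cells measured after a 24 hr compound exposure at 37 deg C, using Steady-Glo reagent and a 30 min room-temperature hold.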
# * marks the source's active call; other numbers are inactive results; ? = inconclusive; nt = no result given; ! = not confirmed by another sample. Hits are enriched below; roughly 3% of the tested compounds scored in any of these assays. Unless noted, the call rests on the fitted dose curve; in most records, active means well fitted curve in the direction sought with a large enough effect; inconclusive means small, poorly fitted or top-dose-only effect, or another doubt; inactive means no such curve, though single readings can be large; an effect the other way counts as inactive or inconclusive.
SMILES,D3 ag,DRD3 antagonist,GRP78 ERSR act,Nrf2 activator
CCOc1cc(CNCCc2c[nH]c3ccccc23)cc(Cl)c1OCC,-29,-76*,-14%,-2%
Nc1ccc(N2CCN(Cc3ccccc3Cl)CC2)c(Cl)c1,-19,-57*,-2%,-1%
Clc1ccccc1CN1CCN(c2ccccc2)CC1,-17,-26,-4%,-1%
CCC(=O)O[C@@](Cc1ccccc1)(c1ccccc1)[C@H](C)CN(C)C,nt,nt,-3%,nt
NCCc1cc(O)c(O)cc1O,-10,-68*!,-2%,-1%
Cc1ccc2nc(N3CCC(C(=O)N4CCC5(CC4)OCCO5)CC3)sc2c1,5,-51*,0%,4%
Nc1cc(Cl)c2nonc2c1[N+](=O)[O-],-15,-58*,-15%,?
CC(=O)N1C[C@H](O)C[C@H]1C(=O)O,-14,-28,?,0%
OCC(Br)(Br)Br,nt,nt,-1%,nt
CC1=C(/C=C/c2ccccc2)CCN(C)C1,-22,-63*,1%,2%
O=C(c1cc(F)ccc1F)C1CCCN(Cc2cccc(Cl)c2)C1 (stereo not drawn),-7,-79*,-1%,0%
C=CCN1CCc2cccc3c2[C@H]1Cc1ccc(O)c(O)c1-3,116*,-24,?,0%
COc1cc(CN2CCN(C(=O)Cc3ccccc3)CC2)cc(OC)c1OC,3,0,1%,1%
N/C(=N\N=C\c1ccc(O)cc1O)N[N+](=O)[O-],-4,-64*,-3%,0%
O=[N+]([O-])/C=C/c1c(Cl)cccc1Cl,-9,7,-14%,14µM*
Clc1cccc(Cl)c1CN1CCN(c2ccccc2)CC1,-13,?,-4%,0%
c1ccc(CCN2CCCC2)cc1,nt,nt,-4%,nt
NC(Cc1ccc(Oc2cc(I)c(O)c(I)c2)c(I)c1)C(=O)O (stereo not drawn),nt,nt,-5%,nt
Fc1ccc(CCNCc2ccc(Br)cc2)cc1,-17,-56*,-5%,2%
CCCC[N+]12C3C[C@H](C4[C@H](O)[C@]5(C[C@@H]41)c1ccccc1N(C)[C@@H]35)[C@H](CC)[C@H]2O (stereo partly drawn),-12,-2,-2%,-1%
Cc1cc(Cl)ccc1OCC(=O)O,-88,-110*,4%,0%
Fc1ccc2c(c1)nnn2C1CCN(Cc2c(Cl)cccc2Cl)CC1,-23,-1,2%,-1%
CN1Cc2ccccc2[C@@H]2c3cccc4[nH]cc(c34)C[C@H]21,nt,nt,1%,nt
Cc1ccc(C2CC3CCC(C2)N3Cc2ccccc2F)cc1 (stereo not drawn),-9,-82*,-4%,-1%
NC(N)=Nc1ccc2[nH]c3c(c2c1)C[C@@]1(O)[C@H]2Cc4ccc(O)c5c4[C@@]1(CCN2CC1CC1)[C@H]3O5,-46,-61*,-11%,?
SMILES,D3 ag,DRD3 antagonist,GRP78 ERSR act,Nrf2 activator
C[C@@H]1O[C@@H](O[C@@H]2C=C3CC[C@@H]4C(CC[C@]5(C)[C@@H](c6ccc(=O)oc6)CC[C@]45O)[C@@]3(C)CC2)[C@H](O)[C@H](O)[C@H]1O (stereo partly drawn),36*,113,-7%,-3%
Nc1c(C(=O)NCc2ccco2)c2nc3ccccc3nc2n1Cc1ccccc1,-2,3,-4%,16%
COc1cc2c(c3oc4cccc(O)c4c(=O)c13)C1C=CO[C@@H]1O2 (stereo partly drawn),nt,nt,0%,nt
CC(C)[C@@]1(NC(=O)[C@@H]2C[C@@H]3c4cccc5[nH]cc(c45)C[C@H]3N(C)C2)O[C@@]2(O)[C@@H]3CCCN3C(=O)[C@H](Cc3ccccc3)N2C1=O,-59,-96*,-1%,0%
c1cc[n+]2c(c1)-c1cccc[n+]1CC2,nt,nt,-1%,nt
O=C(Nc1cccc(C(=O)Nc2cc(C(=O)Nc3ccc([S+](=O)([O-])[O-])c4cc([S+](=O)([O-])[O-])cc(SOOO)c34)ccc2F)c1)Nc1cccc(C(=O)Nc2cc(C(=O)Nc3ccc([S+](=O)([O-])[O-])c4cc([S+](=O)([O-])[O-])cc([S+](=O)([O-])[O-])c34)ccc2F)c1,nt,nt,-3%,nt
COC(=O)C1C2CC[C@@H](CC1OC(=O)c1ccccc1)N2 (stereo partly drawn),41*,19,-3%,-1%
C=CCN1CC[C@]23CCCC[C@H]2[C@H]1Cc1ccc(O)cc13,-19,nt,nt,nt
CC(C)CCC1(CCc2ccncc2)C(=O)NC(=O)NC1=O,-2,25,-3%,0%
